This passage reports Potency results from PubChem BioAssay (NCATS).

Records with an inconclusive call do not appear. Calls of active or inactive are those of the source. The call rests on the fitted dose curve; in most records, active means well fitted inhibition curve with a large enough effect; inconclusive means small, poorly fitted or top-dose-only effect; inactive means flat fitted curve, though single readings scatter.

Experiment in all cases: qHTS profiling for inhibitors of Plasmodium falciparum proliferation (AID 504749); further: nearly all actives have a fitted effect of over 60% in size
Conditions in all cases: P. falciparum in erythrocytes, SYBR Green DNA, 72 h; series mostly up to 28.7 µM
For orientation: In qHTS, concentration-response curves come from the screen itself.

For one experiment, the system named is CP237. Summed up: (§1)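 SYBR Green fluorescence (ex 485 nm, em 535 nm) reports parasite DNA after 72 h compound exposure of infected red cells at 0.3% parasitemia, 2.5% hematocrit; signal normalized to 0.29 uM artemisinin and vehicle wells.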
Another experiment relates to CP238. Summed up: as §1
Another experiment has as its system CP247. The procedure, abridged:
as §1

Another experiment has as its system CP250. The procedure, abridged:
as §1

The subject of the next experiment is CP252. The procedure, abridged: as §1
The test system of a further experiment is CP256. Summed up:
as §1

A further experiment has as its system CP260. Summed up:
as §1

A further experiment concerns CP262. Summed up: as §1
The subject of another experiment is CP265. The procedure, abridged:
as §1

Another experiment concerns CP266. The procedure, abridged: as §1
Potency means the concentration at half of the fitted maximal effect.

As to `Nc1ncnc2c1ncn2[C@@H]1O[C@H](CO)[C@@H](O)[C@H]1O`, the Potency entry with CP237, in the experiment with CP238, with CP247, in the experiment with CP250, in the experiment with CP252 and in the experiment with CP256 was “inactive” each time. The Potency entry in the experiment with CP260, in the experiment with CP262, with CP265 and in the experiment on CP266 was “inactive” each time.

Take `COc1ccc(Cl)cc1C(=O)NCCc1ccc(S(=O)(=O)NC(=O)NC2CCCCC2)cc1`: the Potency result in the experiment with CP237, in the experiment on CP238, in the experiment on CP247, in the experiment on CP250, in the experiment with CP252 and with CP256 was “inactive” throughout. Moreover, the Potency result in the experiment on CP260, in the experiment with CP262, with CP265 and with CP266 was “inactive” throughout.

As to `C[C@H](N)[C@H](O)c1cccc(O)c1`, the Potency result with CP237, in the experiment on CP238, in the experiment with CP247, in the experiment with CP250, in the experiment with CP252 and in the experiment on CP256 was “inactive” throughout. The Potency entry in the experiment on CP260, in the experiment with CP262, with CP265 and in the experiment with CP266 was “inactive” in each case.

With `CC(O)CN(CCN(CC(C)O)CC(C)O)CC(C)O` (stereo unspecified), the Potency entry with CP237, in the experiment with CP238, in the experiment with CP247, in the experiment on CP250, with CP252 and with CP256 was “inactive” throughout. Besides, the Potency entry in the experiment on CP260, in the experiment on CP262 and with CP265 was “inactive” throughout.

On to `Cc1ccc(C(C)C)cc2c(C)ccc1-2`, for which the Potency entry in the experiment with CP237, in the experiment on CP238, with CP247, in the experiment with CP250, in the experiment with CP252 and in the experiment with CP256 was “inactive” each time. Moreover, the Potency result with CP260, with CP262, in the experiment with CP265 and in the experiment on CP266 was “inactive” in each case.

Consider `CCN(CC)CCNC(=O)c1c(C)[nH]c(/C=C2\C(=O)Nc3ccc(F)cc32)c1C`, for which the Potency is 8.91 µM (active) in the experiment on CP237; 7.94 µM (active) in the experiment with CP238; 10 µM (active) in the experiment on CP247; 14.1 µM (active) with CP250; 7.94 µM (active) with CP252; 11.2 µM (active) in the experiment with CP256. In addition, the Potency with CP260 is 7.08 µM (active).

In the case of `CCn1cc(C(=O)O)c(=O)c2cnc(N3CCNCC3)nc21`, the Potency result in the experiment with CP237, in the experiment on CP238, in the experiment with CP247, in the experiment with CP250, in the experiment with CP252 and in the experiment on CP256 was “inactive” throughout. Besides, the Potency result in the experiment on CP260, with CP262, with CP265 and in the experiment with CP266 was “inactive” each time.

`Nc1nc2c(ncn2CCC(CO)CO)c(=O)[nH]1`: the Potency result in the experiment with CP237, in the experiment on CP238, with CP247, in the experiment on CP250, in the experiment with CP252 and with CP256 was “inactive” throughout. For the same compound, the Potency entry with CP260, in the experiment on CP262 and in the experiment on CP265 was “inactive” throughout.

Turning to `O=C1NC(=O)[C@@]2(CCOc3ccc(F)cc32)N1`, the Potency entry in the experiment on CP237, in the experiment on CP238, in the experiment with CP247, with CP250, in the experiment on CP252 and in the experiment on CP256 was “inactive” throughout. Further, the Potency result with CP260, in the experiment with CP262 and in the experiment on CP265 was “inactive” in each case.

As to `NC(CSCC(=O)O)C(=O)O` (stereo unspecified), the Potency entry in the experiment on CP237, in the experiment with CP238, with CP247, in the experiment on CP250, in the experiment with CP252 and in the experiment with CP256 was “inactive” throughout. The Potency result in the experiment with CP260, with CP262 and with CP265 was “inactive” throughout.

In the case of `OCC(O)CN1CCN(c2ccccc2)CC1` (stereo unspecified), the Potency result in the experiment on CP237, with CP238, in the experiment on CP247, in the experiment on CP250, with CP252 and in the experiment on CP256 was “inactive” throughout. The Potency entry with CP260, in the experiment on CP262, with CP265 and in the experiment with CP266 was “inactive” in each case.

As for `C[C@H]1O[C@@H](n2cc(F)c(=O)[nH]c2=O)[C@H](O)[C@@H]1O`, the Potency result with CP237, in the experiment with CP238, with CP247, in the experiment on CP250, in the experiment with CP252 and in the experiment with CP256 was “inactive” in each case. Further, the Potency result with CP260, in the experiment on CP262 and in the experiment with CP265 was “inactive” each time.

In the case of `CC(=O)CCC(=O)O`, the Potency entry in the experiment with CP237, in the experiment on CP238, with CP247, in the experiment on CP250, in the experiment with CP252 and in the experiment with CP256 was “inactive” throughout. In addition, the Potency result in the experiment with CP260, in the experiment on CP262, with CP265 and in the experiment on CP266 was “inactive” throughout.

As to `CCOc1ccc2ccccc2c1C(=O)N[C@@H]1C(=O)N2[C@@H]1SC(C)(C)[C@@H]2C(=O)O`, the Potency result with CP237, with CP238, in the experiment on CP247, with CP250, in the experiment with CP252 and in the experiment with CP256 was “inactive” in each case. Further, the Potency entry in the experiment with CP260, with CP262, in the experiment with CP265 and in the experiment on CP266 was “inactive” each time.

For the compound `O=C1c2c(O)cccc2Cc2cccc(O)c21`, the Potency entry in the experiment on CP237, in the experiment on CP238, in the experiment with CP247, in the experiment on CP250, in the experiment on CP252 and in the experiment with CP256 was “inactive” each time. In addition, the Potency result in the experiment with CP260, with CP262, with CP265 and in the experiment on CP266 was “inactive” throughout.

For the compound `Cc1cc(N)c2ccccc2[n+]1CCCCCCCCCC[n+]1c(C)cc(N)c2ccccc21`, the Potency in the experiment on CP237 is 0.126 µM (active); in the experiment with CP238, 0.282 µM (active); in the experiment with CP247, 1.58 µM (active); in the experiment with CP250, 0.708 µM (active); in the experiment with CP252, 0.447 µM (active); in the experiment on CP256, 0.0794 µM (active). The Potency with CP260 is 0.631 µM (active); in the experiment on CP262 it was 0.181 µM (active); in the experiment on CP265, 0.0004 µM (active).

Turning to `CC(C(O)c1ccc(O)cc1)N1CCC(Cc2ccccc2)CC1` (stereo unspecified), the Potency in the experiment on CP237 was 8.91 µM (active).

`COc1cc2[nH]c(=O)[nH]c(=O)c2cc1OC`: the Potency entry in the experiment with CP237, in the experiment on CP238, in the experiment with CP247, in the experiment with CP250, in the experiment on CP252 and with CP256 was “inactive” each time. For the same compound, the Potency result in the experiment with CP260, in the experiment on CP262, in the experiment with CP265 and in the experiment with CP266 was “inactive” each time.

On to `O=Cc1ccccc1C=O`, for which the Potency result with CP237, in the experiment on CP238, with CP247, with CP250, in the experiment with CP252 and with CP256 was “inactive” in each case. Besides, the Potency result in the experiment on CP260, in the experiment with CP262, with CP265 and with CP266 was “inactive” throughout.

`CCN(CC)CCSC(=O)C(c1ccccc1)c1ccccc1`: the Potency result with CP237, in the experiment on CP238, with CP247, in the experiment on CP250, in the experiment with CP252 and with CP256 was “inactive” each time. The Potency result in the experiment on CP260, in the experiment on CP262, with CP265 and with CP266 was “inactive” throughout.

Regarding `CC12CCC(CC1)C(C)(C)O2`, the Potency entry in the experiment on CP237, in the experiment on CP238, in the experiment on CP247, in the experiment on CP250, in the experiment on CP252 and in the experiment with CP256 was “inactive” in each case. Further, the Potency result in the experiment with CP260, with CP262, in the experiment on CP265 and in the experiment with CP266 was “inactive” throughout.

Take `CC1=C(CC(=O)O)c2cc(F)ccc2/C1=C\c1ccc(S(C)=O)cc1` (stereo unspecified): the Potency entry with CP237, in the experiment on CP238, in the experiment on CP247, in the experiment with CP250, with CP252 and in the experiment on CP256 was “inactive” throughout. Further, the Potency entry in the experiment with CP260, in the experiment with CP262 and with CP265 was “inactive” in each case.

On to `Cn1c(=O)c2c(ncn2CC2OCCO2)n(C)c1=O`, for which the Potency result in the experiment with CP237, in the experiment on CP238, with CP247, with CP250, in the experiment on CP252 and in the experiment on CP256 was “inactive” in each case. The Potency result in the experiment with CP260, with CP262, in the experiment with CP265 and in the experiment on CP266 was “inactive” in each case.

`O=c1[nH]c(=O)c2[nH]c(=O)[nH]c2[nH]1`: the Potency entry in the experiment on CP237, in the experiment on CP238, in the experiment on CP247, in the experiment with CP250, with CP252 and in the experiment with CP256 was “inactive” throughout. Moreover, the Potency entry in the experiment with CP260, in the experiment on CP262, in the experiment with CP265 and in the experiment with CP266 was “inactive” throughout.

For the compound `Cc1c(Cl)cccc1Nc1ccccc1C(=O)O`, the Potency entry in the experiment with CP237, in the experiment on CP238, in the experiment on CP247, in the experiment on CP250, with CP252 and in the experiment on CP256 was “inactive” in each case. The Potency entry in the experiment on CP260, in the experiment with CP262, in the experiment on CP265 and in the experiment with CP266 was “inactive” throughout.

With `C[C@](N)(Cc1ccc(O)cc1)C(=O)O`, the Potency entry with CP237, in the experiment on CP238, in the experiment with CP247, in the experiment on CP250, with CP252 and with CP256 was “inactive” each time. Moreover, the Potency entry with CP260, in the experiment on CP262, with CP265 and in the experiment with CP266 was “inactive” each time.
